Bioassay records as filed in PubChem.
Only some compounds are listed: those with a hit (about 11% of all), similar ones and a draw of the others.
3T3 cytotox = Cytotoxic Profiling in NIH 3T3 Cell Line of Diverse Libraries Using Quantitative High-Throughput Screening; actives 4.3% (n = 94,000); AID 1345082, 2018; NIH 3T3 viability, CellTiter-Glo ATP luminescence, 48-72 h; Potency, µM (highest dose often 96.7 µM), most hits filed as inhibitors; further: nearly all actives have a fitted effect of over 55% in size
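First NIH 3T3 cells are plated at 400 cells/well; next compound is pinned in; then plates incubate 48 or 72 hr at 37 °C; finally CellTiter-Glo is added and luminescence read after 10 min.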
FLuc inh = Firefly luciferase inhibition profiling of diverse chemical library using quantitative high-throughput screening; AID 1347043, 2019; purified P. pyralis luciferase, luminescence, biochemical; actives 2.5% (n = 76,000); Luciferin 4-monooxygenase (Photinus pyralis), P08659; Potency, µM (series often up to 115 µM), actives largely listed as inhibitors; further: nearly all actives have a fitted effect of over 65% in size
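Cell-free enzyme assay, 10nM P. pyralis luciferase, luciferin and ATP each at 10uM. Inhibition profiled over a 6-point titration, read as luminescence.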
NPR1 antag = Natriuretic polypeptide receptor (hNpr1) antagonism - Primary qHTS; Atrial natriuretic peptide receptor 1 (Homo sapiens), P16066; AID 1347048, 2019; Potency, µM (top dose mostly 46.3 µM), actives largely listed as inhibitors; HEK293 hNpr1 GloSensor cGMP, ANP-stimulated luminescence; actives 1.6% (n = 76,000); calls by dose curve; further: nearly all actives have a fitted effect of over 60% in size
Target sequence (P16066 whole entry, looked up): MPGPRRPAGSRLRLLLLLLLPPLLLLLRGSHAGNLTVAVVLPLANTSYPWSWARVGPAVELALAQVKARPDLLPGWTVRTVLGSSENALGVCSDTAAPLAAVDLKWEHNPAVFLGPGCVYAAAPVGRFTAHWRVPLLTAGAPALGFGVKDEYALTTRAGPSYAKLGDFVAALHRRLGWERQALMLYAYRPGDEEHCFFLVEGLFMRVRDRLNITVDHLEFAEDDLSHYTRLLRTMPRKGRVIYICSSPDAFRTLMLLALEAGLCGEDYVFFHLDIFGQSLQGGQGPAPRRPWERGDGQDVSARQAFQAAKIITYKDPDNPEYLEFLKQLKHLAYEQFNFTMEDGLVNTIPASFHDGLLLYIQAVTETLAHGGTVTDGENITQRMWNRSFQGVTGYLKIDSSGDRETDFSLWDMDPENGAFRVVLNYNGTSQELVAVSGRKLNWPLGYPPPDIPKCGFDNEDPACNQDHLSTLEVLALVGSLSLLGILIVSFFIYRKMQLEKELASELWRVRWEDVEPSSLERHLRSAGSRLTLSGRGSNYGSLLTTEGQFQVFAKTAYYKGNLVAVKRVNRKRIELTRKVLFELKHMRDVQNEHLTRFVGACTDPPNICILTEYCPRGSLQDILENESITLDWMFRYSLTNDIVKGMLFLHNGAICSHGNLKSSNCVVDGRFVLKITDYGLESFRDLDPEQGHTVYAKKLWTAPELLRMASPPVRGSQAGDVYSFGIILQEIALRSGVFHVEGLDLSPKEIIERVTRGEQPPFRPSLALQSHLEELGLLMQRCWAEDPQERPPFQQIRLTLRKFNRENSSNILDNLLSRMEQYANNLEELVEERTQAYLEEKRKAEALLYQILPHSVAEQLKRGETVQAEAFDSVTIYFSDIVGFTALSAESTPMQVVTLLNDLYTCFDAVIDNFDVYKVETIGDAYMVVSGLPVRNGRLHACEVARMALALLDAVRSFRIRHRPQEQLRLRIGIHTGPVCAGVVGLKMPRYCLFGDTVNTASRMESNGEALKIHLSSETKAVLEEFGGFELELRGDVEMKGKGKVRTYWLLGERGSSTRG
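HEK293 cells stably expressing human Npr1 and cGMP GloSensor pGS-40F, loaded 2 h with 2% GloSensor reagent, given compound 30 min at room temperature. Luminescence read before and 20 min after 0.1 nM hNppA.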
HEK cytotox = Cytotoxic Profiling in HEK 293 Cell Line of Diverse Libraries Using Quantitative High-Throughput Screening. HEK 293 viability, ATP luminescence (CellTiter-Glo), 48-72 h. Potency, µM (highest dose often 115 µM), actives largely listed as inhibitors. actives 6.6% (n = 94,000). AID 1345083, 2018; further: nearly all actives have a fitted effect of over 60% in size
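HEK 293 seeded at 250 cells/well receive compound via pintool. After 48 or 72 hr at 37 degree Celsius, 5% CO2 and 95% humidity, CellTiter-Glo is dispensed and luminescence read following 10 min at room temperature.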
Large screens that a line does not name were inactive. Unless noted, the call rests on the fitted dose curve; in most records, active means well fitted curve in the direction sought with a large enough effect; inconclusive means small, poorly fitted or top-dose-only effect, or another doubt; inactive means no such curve, though single readings can be large; an effect the other way counts as inactive or inconclusive.

CC1CCC2(CC1)OCC(C(=O)NCc1ccccc1)N2C(=O)c1ccc(Cl)c(Cl)c1 (centres undefined)	3T3 cytotox 20µM, HEK cytotox inconclusive
O=C(NC[C@H]1Cn2c(-c3ccc4c(c3)OCO4)cnc2CO1)c1ccc2c(c1)OCO2	3T3 cytotox 28.2µM, FLuc inh inconclusive, HEK cytotox 63.1µM
COCCNC(=O)c1coc(COc2ccc3c(c2)C(c2cccc(F)c2)N(C(=O)C2CC2)CC3)n1 (centres undefined)	3T3 cytotox inconclusive, HEK cytotox inconclusive
Cc1ccsc1CN1CCCN(S(=O)(=O)c2ccccc2)CCC(=O)NCC1	none
COc1ccc(NC(=O)O[C@@H]2CO[C@H]3[C@@H]2OC[C@@H]3NS(=O)(=O)c2ccc(Cl)cc2)cc1	3T3 cytotox inconclusive, FLuc inh inconclusive
C#CCNC(=O)C1CCCN(Cc2cccc(-c3ccc(F)cc3F)c2)C1 (centres undefined)	3T3 cytotox inconclusive, HEK cytotox 45µM (no result: FLuc inh, NPR1 antag)
CCN1c2cc(C(=O)Nc3ccc(N(C)C)cc3)ccc2C(=O)N2CCCCCC21 (centres undefined)	3T3 cytotox inconclusive, FLuc inh 17.8µM, HEK cytotox 39.8µM
O=C(c1ccc(Cl)nc1)N1CCCC(C(=O)N2CCCC2c2nc3ccncc3[nH]2)C1 (centres undefined)	none (no result: FLuc inh, NPR1 antag)
COc1ccccc1C(=O)N1CCCn2nc(C)c(-c3ccccc3N3CCCC3)c21	3T3 cytotox inconclusive, HEK cytotox 56µM
O=C(NC1CCCCC1)N1CCCC(c2noc(COc3ccccc3F)n2)C1 (centres undefined)	3T3 cytotox inconclusive, HEK cytotox inconclusive
COc1ccc(Nc2cc3c(cn2)CN(CCc2ccccc2)CCN3)cc1	3T3 cytotox 25µM, FLuc inh inconclusive, HEK cytotox 32µM
O=C(NC1CC1)c1ccccc1OC1CN(Cc2cccc(F)c2F)C1	HEK cytotox inconclusive
COCC(=O)N1CCC(C(=O)N2CCC(c3nc4ncccc4[nH]3)CC2)C1 (centres undefined)	none (no result: FLuc inh, NPR1 antag)
COCCCNC(=O)c1cn2cc(-c3ccc(OC)cc3)sc2n1	3T3 cytotox 40µM, HEK cytotox 79µM (no result: FLuc inh, NPR1 antag)
O=C(c1nc2sccn2c1-c1ccc(F)cc1)N1CCCCC1	none (no result: FLuc inh, NPR1 antag)
COc1cccc(-c2ccc(CN3CCCC(NC(=O)C4CC4)C3)cc2)c1 (centres undefined)	3T3 cytotox inconclusive, HEK cytotox 35.5µM (no result: FLuc inh, NPR1 antag)
COc1cccc(-c2cc(-c3ccc(OC)nc3)c3cncn3c2)c1	3T3 cytotox inconclusive, HEK cytotox inconclusive
CNC(=O)c1cc(C2CC2)nc2onc(C3CCN(C(=O)Nc4ccc(C)c(F)c4)C3)c12 (centres undefined)	3T3 cytotox inconclusive, HEK cytotox 45µM (no result: FLuc inh, NPR1 antag)
Fc1ccc(Nc2cc3c(cn2)CN(Cc2ccncc2)CCN3)cc1Cl	3T3 cytotox 20µM, FLuc inh inconclusive, NPR1 antag 18µM, HEK cytotox 32µM
Cc1cc(=O)n(CC(=O)Nc2cccc(C)c2C)c(N2CCc3ccccc3C2)n1	3T3 cytotox inconclusive, HEK cytotox inconclusive
CC1=C(C(=O)OC(C)C)C(c2ccc(C)cc2)N2C(CC(=O)N3CCCCC3)=CSC2=N1 (centres undefined)	3T3 cytotox inconclusive, HEK cytotox inconclusive
CN(C)C(=O)c1nc2sccn2c1-c1ccncc1	none (no result: FLuc inh, NPR1 antag)
O=C(Nc1ccccc1F)NC1CCN(Cc2cccc(-c3cccs3)c2)CC1	3T3 cytotox 25.1µM, HEK cytotox 25.1µM (no result: FLuc inh, NPR1 antag)
CCC1Oc2ccc(NC(=O)c3ccc([N+](=O)[O-])cc3)cc2CN(C(C)CC)C1=O (centres undefined)	3T3 cytotox inconclusive, HEK cytotox 22µM
O=C(Cc1c[nH]c2ncc(-c3cccc(F)c3)cc12)NCc1cccnc1	3T3 cytotox inconclusive, NPR1 antag inconclusive, HEK cytotox 71µM
Cc1ccc(C2c3cc(OCc4nc(C(=O)NC5CC5)co4)ccc3CCN2C(=O)C2CC2)cc1 (centres undefined)	3T3 cytotox inconclusive, HEK cytotox inconclusive
COc1ccc(C(=O)N2CCC(Oc3ccc(-c4noc(C(C)C)n4)cc3)C2)cc1 (centres undefined)	3T3 cytotox inconclusive, NPR1 antag inconclusive, HEK cytotox 40µM
CC(C)N(Cc1cn(Cc2ccccc2)nc1-c1cc2ccccc2o1)CC1CCC(=O)N1 (centres undefined)	none
COc1ccccc1CCC(=O)N1CCN(c2cc(-c3ccc(Cl)cc3)[nH]n2)CC1	3T3 cytotox 31.6µM, HEK cytotox inconclusive
COc1ccc(CC(=O)N[C@H]2C[C@@H](c3nc(-c4ccc(OC(F)(F)F)cc4)no3)N(C)C2)cc1	3T3 cytotox inconclusive, NPR1 antag inconclusive, HEK cytotox 35.5µM
O=C(NC1CCCCC1)c1cn2cc(-c3ccccc3)sc2n1	3T3 cytotox inconclusive, HEK cytotox 63.1µM (no result: FLuc inh, NPR1 antag)
CN(CC(=O)N1CCC(C)(c2noc(C3CC3)n2)CC1)S(=O)(=O)c1ccc2c(c1)oc(=O)n2C	none
O=C1NCCCc2[nH]c(-c3csc(-c4ccccc4)n3)nc21	3T3 cytotox inconclusive, FLuc inh 25µM, HEK cytotox inconclusive
c1ccc(OCc2noc(-c3ccc(NC4CCSC4)nc3)n2)cc1 (centres undefined)	3T3 cytotox inconclusive, FLuc inh inconclusive, HEK cytotox inconclusive
c1ccc(CCCc2noc(-c3ccc(N4CCCNCC4)nc3)n2)cc1	3T3 cytotox inconclusive, FLuc inh inconclusive, HEK cytotox 22µM
Cc1ccc(Cn2cc(-c3ccncc3)cc2C(=O)NC2CC2)cc1	3T3 cytotox inconclusive, FLuc inh 45µM, HEK cytotox inconclusive
CC(C)Cc1cc(C(=O)NCc2nc(Cc3cccs3)no2)on1	none
COc1cccc(-c2cc(C3CCN(C(=O)c4ccc(Cl)cc4)CC3)[nH]n2)c1	3T3 cytotox inconclusive, NPR1 antag inconclusive, HEK cytotox 44.7µM
O=C1CC(c2ccccc2)N(Cc2ccc(C(F)(F)F)cc2)CCCCCN1 (centres undefined)	3T3 cytotox inconclusive, NPR1 antag inconclusive, HEK cytotox inconclusive
Cc1ccc(-c2noc([C@@H]3Cc4nc[nH]c4CN3C(=O)Nc3ccc(Cl)cc3)n2)cc1	3T3 cytotox inconclusive, FLuc inh 40µM, NPR1 antag inconclusive, HEK cytotox inconclusive
COc1cccc(CN2Cc3cc(NC(=O)c4ccc([N+](=O)[O-])cc4)ccc3OC(C)C2=O)c1OC (centres undefined)	3T3 cytotox inconclusive
Fc1ccc(CN2CCNc3cnc(-c4ccccc4)cc3C2)cc1F	3T3 cytotox 79µM, HEK cytotox inconclusive
COCCN1Cc2ccc(NCc3ccccc3)nc2C(C)(C(=O)NCc2ccccc2)C1 (centres undefined)	3T3 cytotox 45µM, HEK cytotox 50µM
